The molecules below were run on PIM3. Settings: concentration: 1 μM, replicates: in singlicate; n = 1.
In the case of `FC(F)(F)c1ccc(/C=C/c2cncnc2Nc2ccc3[nH]c(Cc4ccccc4)nc3c2)cc1` [GW709199], the “%Inh” value was 0%. In the case of `O=C(Nc1cccc(-c2nn3ccccc3c2-c2ccnc(Nc3cccc(F)c3)n2)c1)c1c(F)ccc(F)c1Cl` [GSK357952], the “%Inh” value was 0%. With `O=C(Nc1ccccc1F)NC1CCN(c2ccnc(Nc3ccc(F)cc3)n2)CC1` [GSK1379800] the “%Inh” value was 0%. `Cc1occc1-c1ncc(OC[C@@H](N)Cc2c[nH]c3ccccc23)cc1-c1ccc2[nH]nc(C)c2c1.O=C(O)C(F)(F)F` [GSK682037] was tested, and the “%Inh” value was 64%. For `C[C@@H]1CC[C@@H](C(=O)Nc2ccccc2)CN1c1cc(-c2ccc3c(N)n[nH]c3c2)nc(N)n1` [GSK2286062], the “%Inh” value was 4%. In the case of `Cl.NC(=O)c1cccc(Nc2nccc(Nc3ccc(Oc4c(Cl)cccc4Cl)c(Cl)c3)n2)c1` [GW659009], the “%Inh” value was 4%. With `Cc1ccc(C(=O)Nc2ccc(Nc3ccnc4cc(-c5nccs5)ccc34)cc2O)cc1.Cl` [GW494702] the “%Inh” value was 0%. With `CNC(=O)c1ccccc1Nc1nc(Nc2ccc(N3CCOCC3)cc2)ncc1Cl.Cl` [GSK1576028] the “%Inh” value was 55%. For `COc1cc(Nc2nccc(-c3c(-c4cccc(NC(=O)c5c(F)cccc5F)c4)nn4ccccc34)n2)cc(OC)c1OC` [GSK323521], the “%Inh” value was 5%. For `Nc1ncnc2c1nc(-c1ccccc1)n2-c1ccccc1` [SKF-97293], the “%Inh” value was 24%. In the case of `Fc1ccc(-c2ncn(C3CCNCC3)c2-c2ccnc(Oc3ccc(-c4ccccc4)cc3)n2)cc1` [SB-245391], the “%Inh” value was 16%. For `Cl.Cl.NCC(NCc1ccc(-c2ccnc3[nH]ccc23)s1)c1ccccc1` (centres unmarked) [GSK1321565], the “%Inh” value was 0%. For `CC(=O)N1CCN(c2ccc(Nc3nccc(-c4sc(C(C)C)nc4-c4cccc(NS(=O)(=O)c5cccc(Cl)c5)c4)n3)cn2)CC1` [GSK1660437], the “%Inh” value was 89%. `COc1ccc(Nc2nccc(N3CCC(NC(=O)Nc4cccc(OC)c4)C3)n2)cc1` (centres unmarked) [GSK1379742] was tested, and the “%Inh” value was 3%. In the case of `Cl.Cl.NCC(NC(=O)c1cc(-c2ccccc2)c(-c2ccnc3[nH]ccc23)s1)c1ccccc1` (centres unmarked) [GSK1321561], the “%Inh” value was 0%. In the case of `O=C(Nc1n[nH]c2cc(-c3ccoc3)ccc12)C1CC1` [SB-738481], the “%Inh” value was 0%. With `Cl.c1ccc(-c2ccc3c(Nc4ccc5[nH]ccc5c4)ccnc3c2)nc1` [GW440138] the “%Inh” value was 0%. In the case of `COc1cc(Nc2nccc(-c3c(-c4cccc(NC(=O)c5c(F)cccc5F)c4)nn4ncccc34)n2)cc(OC)c1OC` [GSK327238], the “%Inh” value was 0%. In the case of `CCCCc1nn2ncccc2c1-c1ccnc(Nc2ccc(N3CCN(C)CC3)cc2)n1` [GW684941], the “%Inh” value was 0%. With `Nc1ncc(-c2ccc3nccc(-c4ccncc4)c3c2)cc1S(=O)(=O)N1CCOCC1` [GSK1627798] the “%Inh” value was 0%. `Cc1ccc(S(=O)(=O)Nc2ccc(Nc3nccc(Nc4cccc5[nH]ncc45)n3)cc2)cc1` [GSK581271] was tested, and the “%Inh” value was 0%. With `COc1ccc(Nc2nccc(NCCNC(=O)c3cc4ccccc4s3)n2)cc1` [GSK1379896] the “%Inh” value was 2%. In the case of `NCCCC(NC(=O)c1cc(Br)c(-c2ccnc3[nH]ccc23)s1)c1ccccc1.O=C(O)C(F)(F)F.O=C(O)C(F)(F)F` (centres unmarked) [GSK1287544], the “%Inh” value was 22%. `CC(C)c1nc(-c2cccc(NS(=O)(=O)c3c(F)cccc3F)c2F)c(-c2ccnc(Nc3ccc(N4CCOCC4)nc3)n2)s1` [GSK2008607] was tested, and the “%Inh” value was 0%. `O=C(NC1CCN(c2ccnc(Nc3ccc(F)cc3)n2)C1)c1cc2ccccc2s1` (centres unmarked) [GSK1379716] was tested, and the “%Inh” value was 11%. In the case of `Nc1ncc(-c2cccnc2)c2scc(-c3ccc4c(c3)CCN4C(=O)Cc3ccccc3)c12` [GSK683281], the “%Inh” value was 0%. In the case of `CC(C)(C)c1ccc2nccc(Nc3cccc(O)c3)c2c1` [GW856795], the “%Inh” value was 0%. In the case of `COc1cccc(C2=C(Nc3ccc(Cl)c(C(=O)O)c3)C(=O)NC2=O)c1` [SB-390769], the “%Inh” value was 0%. For `Cc1ccc(F)c(C(=O)Nc2cccc(-c3nn4ccccc4c3-c3ccnc(Nc4cccc(F)c4)n3)c2)c1F` [GSK361061], the “%Inh” value was 7%. For `O=C(Nc1n[nH]c2nc(-c3ccc(O)cc3)ccc12)C1CC1` [SB-710363], the “%Inh” value was 81%. With `c1ccc(-c2n[nH]cc2Nc2ccnc3ccccc23)nc1` [GW694077] the “%Inh” value was 79%. In the case of `CCn1c(-c2nonc2N)nc2c(C#CC(C)(C)O)ncc(OCCCCN)c21.O=C(O)C(F)(F)F.O=C(O)C(F)(F)F` [GSK507274], the “%Inh” value was 78%.

From publication PMC5540273 (PLoS ONE, 2017)
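Note: KINOMEscan kinase panel screen.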
